Assay results published in PMC4336329 (PLoS ONE, 2015).
About 14,000 (4.5%) of roughly 310,000 compounds showed an effect of 50% or more. Effects have a minus sign here. Shown is part of a subset that was picked to be rich in strong results.

target: human ether-à-go-go-related gene (hERG) potassium channel (human, UniProt Q12809); assay: primary screen, population patch clamp on CHO cells stably expressing hERG; higher = less effect of the substance
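Also: peak tail current of the secondary pulse compared with the same well before compound.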

Chain of human ether-à-go-go-related gene (hERG) potassium channel (Q12809 whole entry, looked up): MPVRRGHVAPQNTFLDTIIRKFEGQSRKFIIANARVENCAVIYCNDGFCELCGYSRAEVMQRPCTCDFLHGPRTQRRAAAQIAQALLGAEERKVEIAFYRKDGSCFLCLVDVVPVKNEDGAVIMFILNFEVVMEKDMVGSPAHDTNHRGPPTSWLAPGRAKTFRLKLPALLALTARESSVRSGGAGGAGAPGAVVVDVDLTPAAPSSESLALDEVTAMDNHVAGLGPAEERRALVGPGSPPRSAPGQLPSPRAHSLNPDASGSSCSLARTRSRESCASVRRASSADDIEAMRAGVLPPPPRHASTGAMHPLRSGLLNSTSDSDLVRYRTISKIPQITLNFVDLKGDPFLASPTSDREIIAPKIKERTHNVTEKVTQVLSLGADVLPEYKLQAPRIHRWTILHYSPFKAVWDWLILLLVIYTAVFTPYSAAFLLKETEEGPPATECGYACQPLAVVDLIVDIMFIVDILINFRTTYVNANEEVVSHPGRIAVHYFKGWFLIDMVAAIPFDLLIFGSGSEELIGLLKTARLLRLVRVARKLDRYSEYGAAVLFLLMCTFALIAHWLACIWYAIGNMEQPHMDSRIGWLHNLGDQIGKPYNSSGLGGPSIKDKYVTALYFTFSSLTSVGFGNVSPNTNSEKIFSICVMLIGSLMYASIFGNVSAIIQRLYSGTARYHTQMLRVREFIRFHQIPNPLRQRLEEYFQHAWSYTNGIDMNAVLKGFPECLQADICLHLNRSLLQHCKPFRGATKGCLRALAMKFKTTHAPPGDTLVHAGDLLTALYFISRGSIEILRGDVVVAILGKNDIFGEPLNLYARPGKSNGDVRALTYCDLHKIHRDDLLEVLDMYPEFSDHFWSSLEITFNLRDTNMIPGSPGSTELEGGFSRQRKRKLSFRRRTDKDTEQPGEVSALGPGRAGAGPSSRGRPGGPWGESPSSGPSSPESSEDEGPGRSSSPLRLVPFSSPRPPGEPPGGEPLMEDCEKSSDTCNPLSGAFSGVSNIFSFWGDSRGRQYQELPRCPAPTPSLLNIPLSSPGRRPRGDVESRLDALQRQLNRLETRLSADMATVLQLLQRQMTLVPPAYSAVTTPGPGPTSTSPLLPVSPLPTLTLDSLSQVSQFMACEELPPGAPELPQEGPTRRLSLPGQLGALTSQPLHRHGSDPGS

SMILES	hERG current change (%, negative = inhibition) at 10uM [%]
CC(C)(O)C#Cc1ccc(CN2CCCC(CO)(Cc3cccc(Cl)c3)C2)cc1 (centres unmarked)	-6.28
CO/N=C/c1cn(-c2ccc(Cl)cc2)nn1	-2.53
Cc1ccc(CNC(=O)CCCNS(=O)(=O)c2cccc3nonc23)cc1	-11.4
O=C(NCCc1ccccc1)C1CCN(S(=O)(=O)c2ccc(-n3cnnn3)cc2)CC1	-66.3
COc1ccc(N2CCN(C(=O)c3ccc(Br)cc3)CC2)c([N+](=O)[O-])c1	-72.3
CC(=O)Nc1ccc(S(=O)(=O)N(Cc2cccnc2)Cc2cc3ccccc3[nH]c2=O)cc1	11.4
Cn1c(=O)c2c(ncn2CC(=O)Nc2ccc3c(c2)OCO3)n(C)c1=O	3.43
C=C(C)Cn1c(N2CC(C)CC(C)C2)nc2c1c(=O)[nH]c(=O)n2C (centres unmarked)	2.46
COC(=O)C1Sc2[nH]c(=O)sc2C2c3ccccc3OC(=O)C12 (centres unmarked)	-22.6
COC(=O)c1ccc(S(=O)(=O)NCc2ccco2)o1	6.1
Cl.O=C(O)C1CCN(Cc2ccccn2)CC1	16.2
COc1ccc(-c2cc(C3CCN(Cc4ccc([N+](=O)[O-])cc4)CC3)[nH]n2)cc1	-73
O=C(Nc1cccc(Br)c1)c1cc(=O)c2ccccc2o1	19.4
COc1ccc(/C=N/OC(=O)Nc2ccccc2)cc1[N+](=O)[O-]	-58.4
COc1ccccc1C(=O)NCC(=O)NC(C)CCc1ccccc1 (centres unmarked)	1.99
CCCCn1c(N)c(N(CCOC)C(=O)C2CCN(S(=O)(=O)c3ccc(F)cc3)CC2)c(=O)[nH]c1=O	-1.06
O=C(NCc1ccccc1)c1ccc(Cl)cc1	2.26
Cc1cccc(Nc2nc(N)c([N+](=O)[O-])c(N3CCC(C)CC3)n2)c1	-15.7
Cc1oc(-c2cccc(Cl)c2)nc1CN1CCC(C(=O)NC2CC2)CC1	16.2
COc1ccccc1N1CCN(CCCCOc2c(OC)cccc2OC)CC1.O=C(O)C(=O)O	-57.9
N#CC1=C(SCc2ccccc2)NC(=O)CC1c1ccco1 (centres unmarked)	10.9
O=C(N/C(=C/c1ccc(Br)cc1)C(=O)N1CCOCC1)c1ccco1	-24.1
Cc1cc(C)c2nc(-n3nc(C)cc3N)cc(C)c2c1	20

SMILES	hERG current change (%, negative = inhibition) at 10uM [%]
COc1ccc(CN(C)C2CCCCC2)cc1	-25.1
CCOC(=O)c1c(C)nc2c(C)cccn12	-6.9
Fc1ccc(-c2c[nH]c(=S)n2Cc2ccccc2)cc1	-38
CCOc1ccc(S(=O)(=O)N2CCc3ccccc3C2)cc1	9.5
O=C(NCCCN1CCc2ccccc2C1)C1CCN(S(=O)(=O)N2CCC3(CC2)OCCO3)CC1	-12.4
COc1ccc(-c2cc(C(=O)NCc3ccco3)c3ccccc3n2)cc1	-5.84
O=C(CSc1ccccc1)NCC1(N2CCCCC2)CCCCC1	-0.798
COc1cc(S(=O)(=O)NC2CCCC2)ccc1F	1.19
C/C(CC(=O)NC(C)C)=N\NC(=O)C(c1ccccc1)c1ccccc1	9.95
Cc1cccc(Nc2ccc(S(=O)(=O)N3CCOCC3)cc2[N+](=O)[O-])c1	-30.2
COc1cc(CN2CCN(Cc3c[nH]c4ccccc34)CC2CCO)cc(OC)c1 (centres unmarked)	-32.3
Brc1ccc(-c2nnc3n2-c2ccccc2CC3)cc1	-41.3
CSc1ccc(N2CCN(CCCNC(=O)Nc3ccccc3F)CC2)cc1	-49.1
CCCCNC(=S)N(C)/N=C/c1ccccc1F	2.14
O=C(c1ccccc1)N1CCN(c2ccc(Cl)cc2)CC1	-25.1
Cc1cc(C)n2ncc(-c3cccc(Br)c3)c2n1	5.79
O=C(CN1CCN(c2ccc(F)cc2)CC1)Nc1ccc2c(c1)OCCO2	4
CC1(C(=O)N2CCN(c3ccccc3)CC2)CC1(Cl)Cl (centres unmarked)	6.47
Cc1ccc(-c2csc(NC(=O)C3=NN(c4ccccc4)C(=O)CC3)n2)cc1	3.35
O=C(CSC1=NS(=O)(=O)c2cc(Cl)ccc2N1)NCCc1ccccc1	15.4
O=C(Nc1ccccc1Cl)NC1(C(=O)N2CCOCC2)CCCCC1	17.5
COc1nc(-c2ccccc2)ccc1-c1noc(C)n1	-5.52
CC(C)CCNC(=O)c1cccc(S(=O)(=O)N2CCc3ccccc32)c1	2.44

SMILES	hERG current change (%, negative = inhibition) at 10uM [%]
Cc1cc(NC(=O)COc2ccccc2)n(-c2ccccc2)n1	-22.7
COc1cccc(-c2nc(CS(=O)CC(=O)NCc3ccccc3)c(C)o2)c1 (centres unmarked)	-6.07
CCCNC(=O)NC(=O)CSc1nnc(-c2ccncc2)n1CC	11.6
CCOc1ccccc1N1CC(C(=O)N(C)Cc2cccnc2)CC1=O (centres unmarked)	15
COc1ccc(CC(=O)N(C)C2CCCN(Cc3ccccc3F)C2)cc1OC (centres unmarked)	-4.9
COC(C(=O)Nc1ccnn1C1CCN(Cc2ccc(C)s2)CC1)c1ccccc1 (centres unmarked)	-50.8
COC(=O)NNC(=O)C1CCC(C)CC1 (centres unmarked)	-27.2
OC(CNCc1ccccc1F)(c1ccc(F)cc1)c1ccc(F)cc1	-26.7
CC(C)NC(=O)COc1coc(CN2CCN(C(=O)c3ccco3)CC2)cc1=O	10.3
COc1cc(OC)c(CN2CCC(CO)(CCOc3ccccc3)CC2)c(OC)c1	-86.4
CN(C)c1ccc(S(=O)(=O)N2CCCCC2)cc1NC(=O)C1CSC2(C)CCC(=O)N12 (centres unmarked)	-22.3
COc1ccc(-n2c(Cc3cccn3C)nnc2SCC(=O)Nc2cccc(OC)c2)cc1	-23.4
Cc1cnc(NC(=O)C2(c3ccccc3)CC2)s1	7.07
CC1CCN(CCn2c(=S)[nH]c3ccccc3c2=O)CC1	-32.6
O=C(NC1CCN(Cc2ccccc2)CC1)c1cccc(S(=O)(=O)Nc2ccc(Br)cc2)c1	-59.7
Cc1ccc2oc(=O)cc(CN3CCCCC3)c2c1	15.9
Cc1cc(C)n(/N=C/c2ccccc2)c(=O)c1C#N	17
CC(Nc1nc(-c2ccccc2F)nc2ccccc12)c1ccccc1 (centres unmarked)	-3.87
CCN(CC)CCCOC(=O)C(OC(C)C)(c1ccccc1)c1ccccc1.Cl	-31.9
O=C(NC(=S)Nc1ccccc1Br)c1ccc2c(c1)OCO2	-56.4
CCN(CC(=O)Nc1cc(Cl)ccc1C)C(=O)CN1C(=O)NC2(CCCC2)C1=O	8.3
COCc1ccc(CN2CCc3c([nH]c4ccccc34)C2C(C)(C)C)o1 (centres unmarked)	7.25
COc1ccc(NS(=O)(=O)c2ccc(N3CCOCC3)c(NC(=O)c3ccco3)c2)cc1	30.3

SMILES	hERG current change (%, negative = inhibition) at 10uM [%]
CCOc1ccc(Cl)cc1CNCCc1ccccc1F.Cl	-59.8
CS(=O)(=O)Nc1ccc(C(=O)NCc2ccco2)cc1	0.221
CN(CCOc1ccc(Cl)cc1)CC(=O)Nc1ccc(OC(F)F)cc1	-71.4
COc1cccc(CC2(CO)CCCN(Cc3nc(-c4cccs4)oc3C)C2)c1 (centres unmarked)	-64.5
O=C(CSc1nnc(CNc2ccc(F)cc2)o1)N1CCCc2ccccc21	2.24
COc1ccc2cc1Oc1ccc(cc1)C[C@H]1c3cc(c(OC)cc3CCN1C)Oc1c(OC)c(OC)cc3c1[C@@H](C2)N(C)CC3	-57.4
Nc1c2c(nc3sc4c(c13)CCCC4)CCCCC2	-6.3
Cc1ccccc1/C=N\NC(=O)c1ccccc1-n1cccc1	18.5
CCOC(=O)N1CCN(CC(=O)Nc2cc3c(cc2C(C)=O)OCO3)CC1	-1.3
CC(O)CNc1nc2c(c(=O)n(C)c(=O)n2C)n1C/C=C/c1ccccc1 (centres unmarked)	-13.7
O=C(NCCCN1CCOCC1)/C(=C/c1cccs1)NC(=O)c1ccccc1	-21.8
O=C(NCCN1C(=O)S/C(=C\c2ccc(F)cc2)C1=O)c1cccc(S(=O)(=O)N2CCOCC2)c1	-3.04
CCOC(=O)CNC(=O)CSc1ccc(-c2nc3ccccc3[nH]2)cn1	-6.35
Cc1nn(C)c(Cl)c1CN1CCCC(CO)(Cc2cccc(Cl)c2)C1 (centres unmarked)	-59.8
CCNC(=O)COC(=O)c1[nH]c(C)c(C(=O)OC)c1C	8.24
Cc1ccc(C)c(Cn2nnc3c(=O)[nH]c(C4CCCN(C(=O)C5CCCCC5)C4)nc32)c1 (centres unmarked)	-51.5
COc1ccccc1N1CCN(C(=O)/C=C/c2ccc3c(c2)OCO3)CC1	-10.5
CN1CCN(Cc2nnc3n2-c2ccc(Cl)cc2C(c2ccccc2)=NC3)CC1.O=CO	-64.7
CCOC(CNC(=O)c1cccn2c(=O)c3cc(Cl)ccc3nc12)OCC	-7.16
CCN(CC)CCNC(=O)c1ccc(NC(=O)Cc2ccsc2)cc1	15.6
